Only some compounds are listed: those with a hit (about 3.5% of all), similar ones and a draw of the others.
Pf apPOL inh = Pf-apPOL DNA polymerase inhibition; AID 1794808; 210,000 compounds, 0.25% hits; Recombinant Pf-apPOL, molecular beacon fluorescence, 1.5 h; inhibition, % at 10 µM
mHTT-CaM PPI inh = disrupts binding of mutant huntingtin to calmodulin; P42858; AlphaScreen His-mHTT/GST-CaM binding, luminescence; inhibition, % at 15 µM; 190,000 compounds, 3.6% hits; AID 1671202
Large screens that a line does not name were inactive. Rule as the data show it: active = inhibition above about 50%; inactive = the rest.

COc1cccc(NC(=O)CSc2nc3n[nH]c(C)c3c(=N)n2-c2ccc(C)cc2)c1	mHTT-CaM PPI inh 57
COc1ccc(C2CC(c3ccco3)=Nc3ccccc3S2)cc1OC (stereo unspecified)	none
C=CCSc1nc2c(c(-c3ccc(C)o3)c1C#N)CCCC2	none
N#C/C(=C\c1cc(Cl)ccc1O)c1nc2ccccc2[nH]1	none
CCOC(=O)COc1ccc2c(c1)OC(=CC=Cc1ccccc1)C2=O	none
CCC(=O)NC(c1ccc(C)cc1)c1ccc2cccnc2c1O (stereo unspecified)	mHTT-CaM PPI inh 100
COc1cc(C=Nc2ccc(Nc3ccccc3)cc2)c([N+](=O)[O-])cc1OC	mHTT-CaM PPI inh 96.0
CC(C)(C)c1cc(C2=C(N3CCOCC3)C(=O)c3ccccc3C2=O)cc(C(C)(C)C)c1O	mHTT-CaM PPI inh 86
CC1=C(OS(=O)(=O)c2cc(Cl)sc2Cl)C(=O)CC1	none (no result: mHTT-CaM PPI inh)
Cc1ccc(C(=O)Nc2ccc3c(c2)OCO3)cc1	none
O=C(Cc1ccccc1)Nc1c2c(nn1-c1ccc(F)cc1)CS(=O)(=O)C2	none
COc1ccc(CCC(=O)NCCCOc2cccc3cccnc23)cc1	none
Cc1cc2oc(=O)cc(-c3cc4ccccc4o3)c2cc1O	none
CCNC(=O)c1nc(N(C)C)c2c(C)scc2n1	none
O=C1NCCc2c1[nH]c1ccc(C#Cc3ccccc3)cc21	mHTT-CaM PPI inh 97
CCN(CC)CC(O)COCC12CC3CC(CC(C3)C1)C2 (stereo unspecified)	none
N#Cc1ccc(C(=O)N2CCCC(c3ccnc(Nc4ccccc4F)n3)C2)cc1 (stereo unspecified)	none
O=C(Nc1c2c(nn1-c1ccc(F)cc1)CSC2)c1ccc(Cl)c([N+](=O)[O-])c1	none
COc1ccc2nc(SC(=O)c3ccccc3Cl)nc(C)c2c1	mHTT-CaM PPI inh 99.0
COc1cc(CNc2cccc(F)c2)c([N+](=O)[O-])cc1OC	mHTT-CaM PPI inh 61
Cc1cccc(-n2cc(C3CCN(C(=O)C4CCCC4)CC3)cn2)c1	none
CCOc1ccc(-n2nc3cc(C)c(NC(=O)c4cncc(Br)c4)cc3n2)cc1	none
CCCOc1ccc(C=Nc2ccc(S(=O)(=O)Nc3ccccn3)cc2)cc1	none
Cc1cccc(NC(=O)N2CC3CCCN3c3ccccc32)c1 (stereo unspecified)	mHTT-CaM PPI inh 74
COc1ccc(Nc2nc(-c3sc(C)nc3C)cs2)cc1	mHTT-CaM PPI inh 52
Cc1cccc(NCc2ccc([N+](=O)[O-])cc2)c1	none
CCOC(=O)c1c(Nc2ccccc2)sc([N+](=O)[O-])c1N	none (no result: mHTT-CaM PPI inh)
CN(C)c1ccc2[nH]c3c(C(=O)O)cc(=O)c(=O)c=3oc2c1	mHTT-CaM PPI inh 67 (no result: Pf apPOL inh)
O=[N+]([O-])c1ccc(C2Nc3c(I)cccc3C3C=CCC32)cc1 (stereo unspecified)	none
Cc1cc(O)c2c(c1)OC(=Cc1cn(C)c3ccccc13)C2=O	mHTT-CaM PPI inh 72
O=C(c1cc2ccccc2[nH]1)N1CCC2(CC1)NC(=O)N(Cc1ccc(Cl)cc1)C2=O	mHTT-CaM PPI inh 99
N#Cc1cnc2ccccc2c1N1CCC(C(=O)Nc2ccccc2)CC1	none
COc1cccc(C=C2SC(=S)N(CCCC(=O)O)C2=O)c1	none
CCOc1ccccc1C(=O)N1CCc2c(c(C(=O)NCc3ccc(F)cc3)nn2C)C1	mHTT-CaM PPI inh 73
Cc1ccc(NC(=O)c2c(C)nc3sc(C(N)=O)c(N)c3c2-c2ccc(Cl)cc2)c(C)c1	none
O=C(O)Cn1cc(I)c(=O)[nH]c1=O	none
O=C(Cc1cccc(F)c1)N1CCCC(c2ccnc(Nc3cccc(F)c3)n2)C1 (stereo unspecified)	mHTT-CaM PPI inh 73
Cc1ccc(N2NC(=O)/C(=C\c3cccc(Br)c3)C2=O)cc1	mHTT-CaM PPI inh 71
COc1cc([N+](=O)[O-])cc(C=Nc2ncccc2O)c1O	mHTT-CaM PPI inh 72
O=C(CN1C(=O)C(c2ccccc2)=NC12CCCCC2)Nc1ccccc1	none
Cc1ccc(NC(=O)N2CC3CCCN3c3ccccc32)c(C)c1 (stereo unspecified)	mHTT-CaM PPI inh 67
COc1ccc(NC(C)=O)cc1NC(=O)Cc1cn(Cc2ccccc2)c2ccccc12	mHTT-CaM PPI inh 83
Cc1sc2nc(C)n(Cc3ccc(C(F)(F)F)cc3)c(=O)c2c1C	mHTT-CaM PPI inh 88.0
CC(C)CCNC(=O)C1c2ccccc2CCN1C(=O)C1CC1 (stereo unspecified)	none
Cc1ccc(C2CC(=O)C3=C(C2)Nc2ccccc2NC3c2ccc(F)cc2)cc1 (stereo unspecified)	none
COc1ccc(OC)c(C2C=C(c3ccc(Cl)cc3)Nc3nnnn32)c1 (stereo unspecified)	none
CN1CCN(C2=NC(=O)/C(=C/c3ccccc3)S2)CC1	none
CCN(CC)S(=O)(=O)c1ccc(C(=O)Nc2nnc(-c3ccc(OC)cc3OC)o2)cc1	none
COc1ccc(-n2nc3ccc(NC(=O)c4ccc(C)c([N+](=O)[O-])c4)cc3n2)cc1	none
Cc1ccc(CN2C(=O)c3ccccc3C2C(=O)NC2CCC(C)CC2)cc1 (stereo unspecified)	none
CCCn1cc(C2=CCN(C(=O)Nc3ccc4c(c3)OCCO4)CC2)c2cccnc21	mHTT-CaM PPI inh 59
Cc1ccc(S(=O)(=O)N2CCC3(CC2)NC(C)C(=O)N3Cc2ccccc2)cc1 (stereo unspecified)	none
O=C(O)C1Nc2c(Cl)cc(Cl)c(Cl)c2C2C=CCC12 (stereo unspecified)	mHTT-CaM PPI inh 96 (no result: Pf apPOL inh)
Cc1ccc(C(=O)N2CCC(n3nc(-c4ccsc4)ccc3=O)CC2)s1	mHTT-CaM PPI inh 100
O=C(c1cccc2c1NC(c1ccc(Cl)cc1Cl)C1CC=CC21)N1CCOCC1 (stereo unspecified)	none
COc1ccc(S(=O)(=O)NCc2ccc(CNS(=O)(=O)c3ccc(OC)cc3)cc2)cc1	mHTT-CaM PPI inh 58.7
COc1ccc(C2CC(=O)C3=C(C2)Nc2ccccc2NC3c2ccc(N(C)C)cc2)cc1OC (stereo unspecified)	mHTT-CaM PPI inh 52
COCC(C)NC(=O)c1ccc([N+](=O)[O-])cc1Cl (stereo unspecified)	Pf apPOL inh 109
COc1ccccc1/C=C/C=c1\sc2nc(=O)c(Cc3ccccc3)nn2c1=O	mHTT-CaM PPI inh 51
Cc1cc(Cl)ccc1OCC(=O)Nc1ccc2oc(-c3ccncc3)nc2c1	none
CCCCCCN1C[C@H](O)[C@@H](n2cc(COC(=O)c3ccccc3)nn2)C[C@@H]1c1ccccc1	none
CCc1nnc(NS(=O)(=O)c2ccc(N=Cc3ccccc3Cl)cc2)s1	none
COc1cc(C(C[N+](=O)[O-])c2c(-c3ccccc3)[nH]c3ccccc23)cc(OC)c1OC (stereo unspecified)	mHTT-CaM PPI inh 58
CCn1cc2c3c(cccc31)CN(C(C)=O)CC2	none
COc1ccc(-c2cc(C(=O)N3CCCC3c3ccccc3C)no2)cc1 (stereo unspecified)	none
CN(C)/C=C1\C(=O)N(c2ccc([N+](=O)[O-])cc2)N=C1c1ccccc1	Pf apPOL inh 59.0
COc1cccc(CNc2cccc(F)c2)c1	none
CC1=C(C(=O)NCCCN(C)Cc2ccccc2)C2(CCCCC2)OC1=O	none
O=C(Nc1ccc2c(c1)OCCO2)N1CCC2(CC1)Nc1cc(F)ccc1-n1cccc12	mHTT-CaM PPI inh 68.5
FC(F)(F)COc1nc(Cl)nc(Nc2ccccc2)n1	mHTT-CaM PPI inh 86.0
CCNc1cc(N2CCC(CCC(=O)NCc3nc4ccccc4n3C)CC2)ncn1	none
O=c1[nH]c(=S)c2c(n1CCCO)CCCC2	none
CCCCCCCCNC(=O)C1CSCCS(=O)(=O)N1Cc1ccccc1 (stereo unspecified)	none
CCOc1ncccc1C(=O)Nc1ccc(Cl)cc1	none
COc1ccc(NC(=O)CN2C(=O)CC(c3ccco3)Sc3ccccc32)c(OC)c1 (stereo unspecified)	mHTT-CaM PPI inh 92
COc1ccc(CC(C)(O)CNC(=O)c2ccsc2)cc1 (stereo unspecified)	none
O=c1oc2c(-c3ccccc3[N+](=O)[O-])cc(O)cc2s1	mHTT-CaM PPI inh 61
Cc1ccnc(Nc2nc(-c3ccccc3)cs2)c1	none
CCC(C)Nc1nc(-c2ccccc2O)nc2ccccc12 (stereo unspecified)	none
C[C@@H]1[C@H](c2ccccc2)OCCS(=O)(=O)N1Cc1ccccc1	none
